The campaign covered roughly 190,000 compounds. About 140 (0.074%) were called active. The sample as a whole holds a higher share of actives than the screen did. Values without a mark were called inactive. No stated cut-off is given here; in the data, active means inhibition above about 40%.
target: Bcl-2-like protein 10 (Homo sapiens) (UniProt Q9HD36); test: Bcl-B and Bim peptide interaction disruptors – biochemical, multiplexed, human Bcl-2 family, primary screen (AID 951); conditions: bead-based flow cytometry, Bim peptide-Bcl-B binding; at 10 µM; active compounds read high;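 further: 0% = tracer peptide without compound and 100% = reference inhibitor peptide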
Sequence (Q9HD36 whole entry, looked up): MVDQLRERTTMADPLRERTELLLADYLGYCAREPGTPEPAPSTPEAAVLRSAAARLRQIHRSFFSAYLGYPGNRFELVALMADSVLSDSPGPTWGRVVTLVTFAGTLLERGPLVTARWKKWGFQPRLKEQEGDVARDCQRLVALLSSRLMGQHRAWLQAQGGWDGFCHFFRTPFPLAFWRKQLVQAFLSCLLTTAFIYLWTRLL

Compound | inhibition
O=C(NC(=S)NC1CCSC1=O)c1ccccc1F (centres undefined) | -3%
Cc1ccccc1NC(=O)CSC1=NCCN1 | -6%
NC(=O)C[n+]1cccc(C(N)=O)c1 | -1%
Cc1c(Br)c([N+](=O)[O-])nn1CC(=O)Nc1sc2c(c1C(=O)OC(C)C)CCC(C)C2 (centres undefined) | 2%
CC(=O)c1ccccc1NC(=O)CC1(CC(=O)O)CCCCC1 | -1%
Cc1ccc(NC(=O)O/N=C/c2cccc([N+](=O)[O-])c2)cc1 | 0%
O=C(CC(NC(=O)c1ccccc1)c1ccccc1)Nc1ccc(F)c(F)c1 (centres undefined) | -6%
COc1ccc(-c2nn(-c3ccccc3)cc2/C=C\C(=O)N2CCOCC2)cc1[N+](=O)[O-] | -1%
O=C(c1ccc(Cl)c([N+](=O)[O-])c1)N1CCN(c2ccccc2)CC1 | -4%
Cc1ccc(C(=O)Nc2ccc(C)c(S(=O)(=O)N(C)C)c2)s1 | 0%
Cn1c(SCC(=O)NC2CCCCC2)nnc1-c1ccc(N)cc1 | -4%
Cc1cc(C(=O)N/N=C/c2ccc(O)c([N+](=O)[O-])c2)c(C)n1-c1ccc(F)cc1 | 10%
CCCCN1C(=O)c2ccc(C(=O)Nc3ccc(S(=O)(=O)N(C)C)cc3)cc2C1=O | 0%
O=C(Nn1cnc2ccccc2c1=O)c1ccc([N+](=O)[O-])cc1Cl | 0%
O=C(CCC1CCCN(Cc2ccc(O)c(Cl)c2)C1)NCc1ccccc1F (centres undefined) | -1%
CNC(=O)C(=O)N/N=C/c1ccccn1 | 2%
CC(C)(C)C(=O)NC(NC(=S)Nc1ccc(S(N)(=O)=O)cc1)C(Cl)(Cl)Cl (centres undefined) | 49% (active)
O=C(CCc1ccccc1)Nc1ccc(NC(=O)C2CCCCC2)nc1 | 0%
O=C(NNC(=O)c1ccc(Cl)cc1Cl)c1cccs1 | -1%
O=C(Nc1ccc(Br)cn1)c1ccc([N+](=O)[O-])cc1Cl | -6%
C[C@@H]1CC[C@]2(O[C@@H](CCO)C[C@H](O)[C@H]2O)O1 | -5%
CC(C)(C)NC(=O)NC(=O)CN1CCC(Cc2ccccc2)CC1 | -1%
CC(OC(=O)CNS(=O)(=O)/C=C/c1ccccc1)C(=O)Nc1ccc(S(=O)(=O)N2CCCC2)cc1 (centres undefined) | -8%
COc1ccc(C(=O)NCC(=O)N/N=C/c2ccc([N+](=O)[O-])s2)cc1OC | -2%
CCN(C(=O)CSc1nc2ccccc2n1CC)C1CCS(=O)(=O)C1 (centres undefined) | -1%

Compound | inhibition
C=CCn1c(SCC(N)=O)nnc1-c1cc2c(s1)CCC(CC)C2 (centres undefined) | -12%
CCOc1ccc2nc(NC(=O)c3cc([N+](=O)[O-])ccc3N3CCOCC3)sc2c1 | -3%
CCOC(=O)c1sc2nc(C)nc(Nc3ccc(OC)c(OC)c3)c2c1C | 2%
COc1ccc(C(=O)Nc2sc(C)c(C)c2CN2CCOCC2)cc1 | -7%
CCC1(CC)NC(=O)N(Cc2nc3ccccc3s2)C1=O | -3%
Cn1ncc2c(NNC(=O)Cc3cccc4ccccc34)ncnc21 | -3%
Cc1ccn(-c2cccc(-n3ccc(C)n3)n2)n1 | 0%
CCNC(=O)CC1C(=O)N(c2ccc(F)cc2)C(=O)N1Cc1cccs1 (centres undefined) | -6%
CCCCN(CC(=O)NC(C)(C)C)C(=O)C(=O)Nc1ccc2c(c1)OCCO2 | 1%
CS(=O)(=O)c1ccc2nc(NC(=O)c3ccc(Cl)nc3)sc2c1 | -2%
COc1cc(C2/C(=C(\O)c3ccc4c(c3)CC(C)O4)C(=O)C(=O)N2Cc2ccco2)ccc1O (centres undefined) | 1%
Cc1cccc(-n2c(SCC(=O)Nc3cccc(S(=O)(=O)NC4=NCCCCC4)c3)nc3ccccc3c2=O)c1C | -4%
O=[N+]([O-])c1cccc(/C([O-])=C(/C(=S)Nc2ccccc2F)[n+]2ccccc2)c1 | -16%
Cc1cc(Cl)c(S(=O)(=O)NCC2CCCO2)cc1OCC(N)=O (centres undefined) | 80% (active)
CC(=O)NS(=O)(=O)c1ccc(NC(=S)NC(=O)C(C)(C)C)cc1 | -4%
O=C(COC(=O)Cc1ccc(Br)cc1)Nc1c(F)c(F)c(F)c(F)c1F | -7%
CCOc1cc2[nH]c(=O)n(Cc3ccc(C(=O)NCCCN4CCCC4=O)cc3)c(=O)c2cc1OCC | -6%
O=C(COc1ccccc1[N+](=O)[O-])NC1CC1 | -4%
COc1ccc(C(CC(=O)Nc2ccc(C)cc2)NC(=O)C(F)(F)F)cc1 (centres undefined) | -9%
CCc1c(SCCC(=O)O)nc2ccccc2c1C | -7%
C/C(=N/NC(=O)CSc1ccccn1)c1ccc([N+](=O)[O-])cc1 | -2%
Cc1ccc(S(=O)(=O)NNC(=O)Nc2cccc3ccccc23)cc1 | 0%
C=CCNC(=O)c1ccccc1NC(=O)c1ccc(Cl)c(S(=O)(=O)Nc2cccc(C)c2C)c1 | -5%
O=C(Nc1ccc(F)cc1)C1CCN(C(=O)c2ccc([N+](=O)[O-])cc2)CC1 | 6%
CCCCc1ccc(NC(=S)N2CCCC(CO)C2)cc1 (centres undefined) | -7%

Compound | inhibition
Cc1cccc(NC(=S)N2CCCC(c3nc4ccccc4[nH]3)C2)c1 (centres undefined) | -14%
Cc1ccccc1NCC(=O)N/N=C\c1ccc([N+](=O)[O-])s1 | -3%
c1ccc2c(c1)CSc1sccc1C2=C1CCNCC1 | -4%
COC(=O)c1onc(-c2c(OC)cc(OC)cc2OC)c1C(=O)OC | -1%
Cc1cccc(C(=O)N2CCC(c3nc4ccccc4s3)CC2)c1 | -2%
Cc1ccc(C2=NN(C(=O)CSc3nc(N)cc(N)n3)C(c3ccco3)C2)cc1 (centres undefined) | -27%
O=C(CN1C(=O)NC2(CCCCCC2)C1=O)NCc1cccs1 | -1%
CCOc1ccc(NC(=O)CN(C)CC(=O)NC(C)c2ccccc2)cc1OCC (centres undefined) | -4%
COc1ccc(Br)cc1C(=O)Nc1cccc(C)c1C | -7%
OCC1(Cc2ccccc2C(F)(F)F)CCN(Cc2cccc3cnccc23)CC1 | 0%
O=C(CP(=O)(c1ccccc1)c1ccccc1)N1CCOCC1 | -6%
CN(C)C(=O)N1CCNCC1 | 0%
OC(COCc1ccco1)CN1CCN(c2ccccc2)CC1 (centres undefined) | -4%
Cc1cccc(NC(=S)N(CCN(C)C)C(C)c2ccco2)c1 (centres undefined) | 0%
Cc1cc(Cl)ccc1OCc1nc(-c2ccncc2)no1 | -5%
Cc1ccc(/C=N/NC(=O)CNC(=O)COc2ccccc2)o1 | -7%
COc1cccc(-c2ccc(C#N)c(SCC(=O)NCCc3ccc(Cl)cc3)n2)c1 | -12%
CCOC(=O)c1c(-c2cccc(N)c2)cn2ccccc12 | 17%
CC(NC(=O)c1cccc2ccccc12)c1ccc2c(c1)CCCC2 (centres undefined) | 6%
COc1ccc(C2CC(c3ccccc3)=NN2C(=O)COC(=O)COc2ccccc2)cc1 (centres undefined) | -5%
CCOCC(=O)Nc1ncc(S(=O)(=O)c2ccc([N+](=O)[O-])cc2)s1 | 3%
Cc1nc(CC(=O)NNS(=O)(=O)c2ccc(F)c(Cl)c2)cs1 | 1%
Fc1ccccc1N=C1Nc2cccc3cccc1c23 | -4%
O=C(O)CC1S/C(=N\N=C/c2ccccc2O)N(c2ccc(O)cc2)C1=O (centres undefined) | -5%
O=C(CC1SCCNC1=O)Nc1ccc(Cl)c(Cl)c1 (centres undefined) | -1%

Compound | inhibition
CCN(CC)CCNC(=O)c1ccc(NS(=O)(=O)c2ccc3c(c2)OCCO3)cc1 | 0%
COc1cccc(C2c3[nH]c4ccccc4c3CCN2Cc2cccc(C)n2)c1 (centres undefined) | -3%
Cc1c(C(=O)NC(=S)NCc2cccnc2)oc2ccccc12 | -9%
CCCN(CCC)c1c([N+](=O)[O-])c(=O)oc2ccccc12 | 32%
Cc1cc(N2CCOCC2)nc2ccc(NC(=S)N3CCN(Cc4ccccc4)CC3)cc12 | -4%
CCOC(=O)C1(C)NC(c2ccco2)C2C(=O)N(c3ccccc3)C(=O)C21 (centres undefined) | -1%
NC(=O)Cn1nc([N+](=O)[O-])nc1Oc1ccc(Br)cc1 | -1%
CCO[C@H]1OC(C(=O)N2CCN(Cc3ccccc3)CC2)=C[C@@H](c2cn(C(C)=O)c3ccccc23)[C@@H]1CCCO | -3%
Cc1ccccc1-n1nc(SCC(=O)O)sc1=S | 43% (active)
Nc1nnnn1CC(=O)N/N=C/c1ccc(-c2cccc(Cl)c2)o1 | -4%
Cc1cc(C)n(CC(=O)Nc2ccc([N+](=O)[O-])cc2)n1 | 0%
CC(=O)c1c(N2CCN(c3ccc(F)cc3)CC2)nc(=S)n(-c2ccccc2)c1C | -11%
O=C(C(Cl)Cl)N1CCN(c2ccccn2)CC1 | -1%
CC1CCc2sc(C(=O)N/N=C/C3CCCCC3)cc2C1 (centres undefined) | -6%
COc1ccccc1C1CC(=O)n2c(nc(-c3ccccc3)c2-c2ccccc2)S1 (centres undefined) | -4%
CN1CCN(c2ccc(S(=O)(=O)N3CCCCC3)cc2NC(=O)Cc2ccccc2F)CC1 | -4%
Cc1ccc(Nc2nc(CSc3nnc(-c4ccncc4)n3-c3ccccc3C)cs2)cc1 | -11%
CCOc1ccccc1/C=N/NC(=O)CNC(=O)COc1ccccc1 | 74% (active)
CCOc1cc(NC(=O)CCl)c(OCC)cc1NC(C)=O | -4%
CSc1ccc(/C=N/N2CCN(Cc3ccccc3Cl)CC2)cc1 | -8%
O=C(Nc1ccc2c(c1)CCC2)c1ccc(Br)s1 | 0%
C=CCc1ccccc1OCC(=O)N/N=C/c1ccccc1OCC | -9%
CSCCC(NC(=O)COc1ccccc1)C(=O)Nc1ccc(C)cc1 (centres undefined) | -6%
O=C(NCCCn1ccnc1)C(=O)c1cn(CC(=O)N2CCCCCC2)c2ccccc12 | 0%

From PubChem BioAssay AID951 (NMMLSC, 2007)
